Reference: PubChem BioAssay AID430 (Sanford-Burnham Center for Chemical Genomics, 2006)
The campaign covered roughly 63,000 compounds. About 1,100 (1.7%) were called active. Rule as the data show it: active = cytotoxicity above about 50%; inactive = the rest. For the sample, actives were picked, then their nearest neighbours and some compounds at random. Entries with a potency or affinity are not part of this list.

Assay: cytotoxicity in HPDE-C7 cells, cell-based, fluorescence, HTS (AID 430);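 also: cells exposed to compound for 48 hours before viability readout; 0% = vehicle and 100% = reference cytotoxic drug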
Details: HPDE-C7 pancreatic duct cells viability, at 10 µM, stronger effect = higher value
In the case of `O=C(C1CCC(Cn2c(=S)[nH]c3ccccc3c2=O)CC1)N1CCOCC1` (stereo not drawn), the cytotoxicity is reported as -5.9% (inactive). With `CCOC(=O)c1c(C)oc2c1c(C=NC1CCS(=O)(=O)C1)c(O)c1ccccc12` (stereo not drawn) the cytotoxicity was 28.9% (inactive). For `O=C(CSc1ccc2nnc(-c3ccccn3)n2n1)NCc1ccc2c(c1)OCO2`, the cytotoxicity was -15.3% (inactive). For `COC(=O)c1ccc(C)c(NS(=O)(=O)c2ccc(OC)cc2)c1`, the cytotoxicity was 68% (active). With `COc1ccccc1C(=O)Oc1cc(N)n(S(=O)(=O)c2ccc(C)cc2)n1` the cytotoxicity was -1.2% (inactive). In the case of `CSc1ccc(S(=O)(=O)Nc2ccc3c(c2)OCCO3)cc1`, the cytotoxicity is reported as 8.6% (inactive). In the case of `COc1cc(S(=O)(=O)N2CCC(N3CCCCC3)CC2)ccc1-n1cnnn1`, the cytotoxicity is reported as 9.2% (inactive). In the case of `COc1ccc(CCN2C(=O)c3[nH]nc(-c4ccccc4O)c3C2c2cccc(O)c2)cc1OC` (stereo not drawn), the cytotoxicity is reported as 66% (active). For `c1ccc(CN2CCN(c3ncnc4c3[nH]c3ccccc34)CC2)cc1`, the cytotoxicity was 15.2% (inactive). In the case of `Cc1csc2ncc(C(=O)Nc3ccccc3Cl)c(=O)n12`, the cytotoxicity is reported as -6.7% (inactive). For `Cn1c(C(=O)OCC(=O)NCc2cccs2)cc2sccc21`, the cytotoxicity was 9.4% (inactive). For `O=C1c2ccccc2C(=O)N1CCSc1nncs1`, the cytotoxicity was -8.3% (inactive). For `CCCCCCSC1=C(C#N)C(c2ccc(C)o2)CC(=O)N1` (stereo not drawn), the cytotoxicity was -8% (inactive). For `Cc1nn(CC(=O)NCc2ccccc2)c(=O)c2ccccc12`, the cytotoxicity was -4.9% (inactive). With `O=c1[nH]c(-c2ccc(Cl)cc2)nc2c1cnn2-c1ccccc1` the cytotoxicity was 3.6% (inactive). In the case of `CCCc1cc(C(N)=O)c(NC(=O)C2CCCO2)s1` (stereo not drawn), the cytotoxicity is reported as -5.1% (inactive). With `CCOc1cccc(C(=O)Nc2nnc(-c3ccco3)s2)c1` the cytotoxicity was 2.3% (inactive). For `CN1CC2=Cc3ccccc3OC23Oc2ccccc2C=C3C1`, the cytotoxicity was 58.3% (active). With `CC(=O)Nc1cccc(-c2nc3ccc(NC(C)=O)cc3[nH]2)c1` the cytotoxicity was 9.5% (inactive). For `CN1CCN(C(=O)c2ccc3ccccc3c2)CC1`, the cytotoxicity was -15.3% (inactive). With `O=C(CSc1nnc(-c2cccnc2)n1Cc1ccco1)c1ccccc1` the cytotoxicity was -18.2% (inactive). For `COc1ccc(N(C)C(=O)Nc2ccc3c(c2)nnn3C)cc1`, the cytotoxicity was -17.6% (inactive). For `O=C(CSc1c2c(nc3ccc(Cl)cc13)CCCC2)N1CCN(C(=O)c2ccco2)CC1`, the cytotoxicity was 106% (active). With `CCOC(=O)Cn1cnc2c(C#N)c3n(c2c1=O)CCCCC3` the cytotoxicity was -8.7% (inactive). In the case of `O=C(Nc1nnc(-c2cccs2)o1)c1cccc(Oc2ccccc2)c1`, the cytotoxicity is reported as 50.4% (active). With `COc1cc(-c2nnc3sc(-c4ccncc4)nn23)cc(OC)c1OC` the cytotoxicity was -12.2% (inactive). For `Cn1c(=O)c2cc(S(=O)(=O)N3CCN(c4cccc(C(F)(F)F)c4)CC3)ccc2n(C)c1=O`, the cytotoxicity was -2.2% (inactive). With `Cc1ccc(C2CC(=O)NC(SCC(=O)OCc3ccccc3)=C2C#N)o1` (stereo not drawn) the cytotoxicity was 59.6% (active). With `COc1ccc(Cn2c3nc4ccccc4nc3c3c(=O)n(Cc4ccco4)cnc32)cc1` the cytotoxicity was 20.7% (inactive). For `CSCCOC(=O)c1[nH]c2c(c1C)C(=O)CC(c1ccco1)C2` (stereo not drawn), the cytotoxicity was 64.9% (active). For `Clc1c(CSc2nc3ccccc3o2)nc2sccn12`, the cytotoxicity was 13.8% (inactive). In the case of `Cc1ccc(C)c(N2CCN(C(=O)C3CCCN(S(=O)(=O)c4cnc[nH]4)C3)CC2)c1` (stereo not drawn), the cytotoxicity is reported as -3.6% (inactive). In the case of `CCCCCC1CCC(C(=O)O)CC1` (stereo not drawn), the cytotoxicity is reported as -12.7% (inactive). In the case of `Nc1nc(-c2ccc(Cl)cc2)nn1C(=O)c1cccnc1`, the cytotoxicity is reported as 9.3% (inactive). In the case of `COc1cc2c(=O)n(Cc3ccco3)c(=O)n(CC(=O)c3ccc(Br)cc3)c2cc1OC`, the cytotoxicity is reported as 86% (active). In the case of `CN1CCN(c2nc(-c3cccnc3)nc3ccccc23)CC1`, the cytotoxicity is reported as -0.2% (inactive). With `O=C(c1ccc(COc2ccccc2Cl)o1)N1CCN(c2ccccc2)CC1` the cytotoxicity was -4.6% (inactive). For `Cc1ccc(C(=O)CSc2nnc(-c3ccco3)n2Cc2ccccc2)cc1`, the cytotoxicity was -16.2% (inactive). With `C=C(C)COc1ccc(-c2nc(N)nc(C)c2Oc2ccccc2OC)c(O)c1` the cytotoxicity was -1.3% (inactive). For `CCC(C)(C)n1nnnc1C(c1cc2ccc(C)cc2[nH]c1=O)N(Cc1cccnc1)Cc1ccco1` (stereo not drawn), the cytotoxicity was 23.4% (inactive). In the case of `O=C(Nc1ccc2nc(-c3ccc(Br)o3)[nH]c2c1)c1cccs1`, the cytotoxicity is reported as 53.5% (active). For `Cc1nc2sc3c(c2c(=O)o1)CCCC3`, the cytotoxicity was 0% (inactive). For `CCN(CC)CCN1C(=O)C(=O)/C(=C(/O)c2cnn(-c3ccccc3)c2C)C1c1cccnc1` (stereo not drawn), the cytotoxicity was 0.2% (inactive). For `COc1ccc(S(=O)(=O)Nc2cccc(Cl)c2)cc1OC`, the cytotoxicity was 13.9% (inactive). For `Cc1ccc(-c2nnc(N3CCN(S(C)(=O)=O)CC3)c3ccccc23)cc1`, the cytotoxicity was -1.3% (inactive). For `Cc1cc2c(c(=O)o1)C1(C(=O)N(C)c3ccccc31)C(C#N)=C(N)O2` (stereo not drawn), the cytotoxicity was -8.3% (inactive). In the case of `CN(C)S(=O)(=O)c1ccc(-c2ccccc2)cc1`, the cytotoxicity is reported as -2.3% (inactive). With `Cc1cc(Nc2nc3ccccc3[nH]c2=O)n(-c2ccccc2)n1` the cytotoxicity was 8% (inactive).
